The full list was thinned out, with hits kept by preference.
Tgondii IFNg – blocks Toxoplasma gondii growth in the presence of IFN-gamma; Toxoplasma gondii growth in IFN-gamma-treated host cells; hits give low values; activity change, negative = inhibition, % (concentration not given with the values); 69,000 compounds, 3.8% hits; in the data active = activity change below about -70%, passing the limit was not always enough;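 also: host cells are HeLa cells infected with Toxoplasma gondii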
* marks the source's active call; other numbers are inactive results; i = inactive; ! = repeats disagree.

SMILES | Tgondii IFNg
CCCC#Cc1ccc2c(c1)[C@@H]1[C@@H](CCN1Cc1cncnc1)[C@@H](CO)N2 | -14
c1ccc(SSc2ccccc2)cc1 | 10
Cc1noc(C)c1S(=O)(=O)N(C)C[C@H]1OCc2cnnn2CCCC(=O)N([C@@H](C)CO)C[C@H]1C | 277
Cc1cccc(-c2nc(C)c(CCNS(=O)(=O)c3ccccc3)s2)c1 | i
COc1ccc(Cc2cnc(N)nc2N)cc1OC | -79*
CC(=O)Nc1ncc(-c2cccc(C3CCCN(C(=O)OC(C)(C)C)C3)n2)s1 (centres undefined) | -61
FC(F)(F)C(Sc1ccccc1)=C(Sc1ccccc1)Sc1ccccc1 | -80*
Cc1ccc([N+](=O)[O-])cc1S(=O)(=O)N(C)/N=C/c1cnc2ccc(Br)cn12 | -80*
COc1ccccc1NC(=O)Nc1ccc(-c2nc(-c3cc(C)ccc3C)co2)cc1 | -36
CCOc1cc(C(=O)N2CCC3(CC2)Nc2cc(C)ccc2-n2cccc23)cc(OCC)c1OCC | -13
CCN(C/C=C/c1ccccc1)C(=O)c1sc2ncn(C)c(=O)c2c1C | -4
CN1c2ccc(C3=CCCCC3)cc2[C@@H]2[C@@H](CCN2C(=O)C2CCOCC2)[C@H]1CO | -40
Nc1nc(NCC2CCC(CNS(=O)(=O)c3cccc4ccccc34)CC2)nc2ccccc12 (centres undefined) | -77*!
C[C@H](CO)N1C[C@H](C)[C@@H](CN(C)Cc2ccc3c(c2)OCO3)Oc2ccc(NC(=O)C3CCCCC3)cc2C1=O | -25
CCC/C=C/c1cc(C(=O)O)cc(S(=O)(=O)N2CCN(C)CC2)c1 | 3
O=C1CSCC(=O)N1c1csc(C(F)(F)F)c1-c1ccccc1 | -11
Cc1ccc(N2C(=O)CC(Sc3ccccn3)C2=O)cc1 (centres undefined) | -11
CCOc1ccccc1NC(=O)Cn1c(=O)ccc2cc(S(=O)(=O)N3CCC(C)CC3)ccc21 | -60
O=c1[nH]c2cc(Cl)c(Cl)c([N+](=O)[O-])c2[nH]c1=O | 17
COc1ccc(CCNC(=O)Cc2ccccc2)cc1OC | -48
C[C@H]1CN([C@@H](C)CO)S(=O)(=O)c2ccc(C#CC(C)(C)O)cc2O[C@@H]1CN(C)Cc1ccc(F)cc1 | -2
CCCn1ccnc1CN1CCCN(c2ccnc(C)c2)CC1 | -42
CC1N(C)C(=O)COC12CCN(C(=O)c1ccc3c(c1)OCO3)CC2 (centres undefined) | 8
Cc1oc(-c2ccc(OC(C)C)cc2)nc1CSc1nc2c(=O)[nH]cnc2n1-c1ccccc1 | -69
N#Cc1cccc(-c2ccc(C3[C@@H]4CN(C(=O)C5CCOCC5)C[C@H]3N4)cc2)c1 (some centres undefined) | -10
SMILES | Tgondii IFNg
Cc1ccc(-c2nc(Cn3nnc(-c4nc(-c5cccc(C(F)(F)F)c5)no4)c3C)c(C)o2)cc1 | 4
CC(C)N(C)Cc1nnc2n1CCN(S(C)(=O)=O)CC2 | -44
Cc1ccc(C(NC(=O)c2cc(CN3CCOCC3)c(C)o2)c2ccncc2)cc1C (centres undefined) | -3
CCCCN(CC)C(=O)c1ncn2c1CN(CC1CC1)S(=O)(=O)c1ccccc1-2 | 0
CC(C)C(=O)N1CCCC2(CCCN2Cc2ccc(-c3ccccc3)cc2)C1 (centres undefined) | 0
COc1ccc(-c2noc(-c3c(O)c4cc(C)ccc4[nH]c3=O)n2)cc1 | 16
CCS(=O)(=O)N1CCCCN2[C@H](CO)[C@@H](c3ccc(-c4ccc(C(=O)N(C)C)cc4)cc3)[C@H]2C1 | 5
COc1cc(C)c(CNC(=O)c2cccc(N3CCCC3=O)c2)cc1C(C)C | 176
COc1ccc(C(=O)Nc2ccc3c(c2)nc(C(F)(F)F)n3C)cn1 | 20
COc1ccc(C(=O)N2CCC3(CC2)Nc2ccccc2-n2cccc23)cc1 | -11
Cc1cn(C2CC(O)C(CO)O2)c(=O)[nH]c1=O (centres undefined) | -7
Cc1oc2ccccc2c1CNC(=O)Nc1ccc(Br)cc1 | -47
Cc1cccc(-c2nnc(-c3nc(NCc4ccc(N(C)C)cc4)c4ccccc4n3)o2)c1 | 6
O=C(O)CNC(=O)CNS(=O)(=O)c1ccccc1 | -2
CC1CCN(S(=O)(=O)c2ccc3c(c2)CCC(=O)N3CC(=O)Nc2ccc(Cl)cc2)CC1 | -92*
CN(C)C(=O)n1c(C(=O)NCC2CCCO2)cc2c1c1ccccc1n2C (centres undefined) | 22
Cc1cccc(C)c1-n1nnnc1-c1cnccc1C(F)(F)F | 26
CC(=O)N[C@@H]1C[C@H](CC(C)C)O[C@H](c2ccc(Oc3ncccn3)cc2)C1 | 34
Cn1nc(-c2cccnc2)c2c1NC(=O)CC2c1ccnn1-c1ccccc1 (centres undefined) | 43
CCc1cnc(N2[C@H](CO)[C@H](c3ccccc3-c3ccccc3C)[C@@H]2C#N)s1 | -2
Cc1cc(C(=O)Nc2ccc(-c3nc(Cn4cccn4)c(C)o3)cc2)no1 | -93*
CN1CCC(CN2CCN(CCC(=O)Nc3cccnc3)CC2)CC1 | -19
Cn1c(=O)c(C(=O)NCc2ccccc2Cl)cc2cccnc21 | 170
Cc1cc(C)cc(NC(=O)c2nnn(Cc3nc(-c4ccccc4)oc3C)c2C)c1 | -41
O=C(Nc1cccc(C(=O)O)c1)/C(=C\c1ccccc1)NC(=O)c1ccccc1 | 24
SMILES | Tgondii IFNg
CO[C@H]1C[C@H]2CC[C@@H](C)[C@@](O)(O2)C(=O)C(=O)N2CCCC[C@H]2C(=O)O[C@H]([C@H](C)C[C@@H]2CC[C@H](OC(=O)C(C)(CO)CO)[C@H](OC)C2)CC(=O)[C@H](C)/C=C(\C)[C@@H](O)[C@@H](OC)C(=O)[C@H](C)C[C@H](C)/C=C/C=C/C=C/1C | 3
CC(c1cccc(-c2ccc[nH]c2=O)c1)N1CCCC1 (centres undefined) | 3
N#Cc1ccc(C(=O)N2Cc3nccn3CC(Cn3cccn3)C2)cc1 (centres undefined) | -1
CC(=O)Nc1ccc(NC(=O)c2nc(-c3ccc(C)cc3)n3c2CCCCC3)cn1 | -99*
Nc1ccc2ncnc(NCCc3ccc(Oc4ccccc4)cc3)c2c1 | -71*
c1cc(-c2cnn3cc(-c4ccc(N5CCNCC5)cc4)cnc23)c2cccnc2c1 | -84*
Cc1oc(-c2ccc(C(=O)NCc3ccc(OC(C)C)cc3)cc2)nc1CN1CCc2ccccc21 | -88*
O=C(Nc1ccc2c(c1)CCC2)C1CC(=O)N(CCc2c[nH]c3ccc(Cl)cc23)C1 (centres undefined) | -111*
Fc1cccc(CNc2nc(-c3nnc(-c4ccccc4)o3)nc3ccccc23)c1 | 123
Cc1[nH]n(-c2ccccc2)c(=O)c1C(=O)c1ccccc1 | 98
COc1ccc(-c2nnc(-c3nc(NCc4cccc(Cl)c4)c4ccccc4n3)o2)cc1 | 363
COc1ccc(CN(C(=O)c2cc(-c3ccc(C)cc3)on2)C2CCN(C)CC2)cc1 | -76*
Cc1oc(-c2ccc(C(=O)NCCc3ccccc3)cc2)nc1CN1CCN(c2ccccc2)CC1 | -59
COCCN1C2(CCN(C(C)=O)C2)c2ccccc2S1(=O)=O (centres undefined) | 17
COc1ccc2c3c(n(C)c2c1)[C@H](CO)N(Cc1cccnc1)CC31CN(C(=O)c2cccnc2)C1 | -7
CCOC(=O)c1cc(NC(=O)c2ccc(F)c(Cl)c2)ccc1Oc1cncc(Cl)c1 | -90*
CCN1c2cc(C)ccc2-n2cccc2C12CCN(C(=O)NC(C)C(=O)OC)CC2 (centres undefined) | 63
COc1ccc([C@@H]2C/C=C\C[C@H](C(C)C)NC(=O)CCC(=O)N2)c(OC)c1 | 41
c1ccc(-c2nnc3n2C2(CCCC2)Cc2ccccc2-3)cc1 | -61
COc1ccc(C2(CN3CCC(NC(=O)Cc4ccccc4O)CC3)CCCCC2)cc1 | -5
CN1C(=O)CC(c2ccccc2)C12CCN(CC1CCOC1)CC2 (centres undefined) | -43
Cc1ccc(S(=O)(=O)N2CCC3(CC2)Nc2ccc(C)c(C)c2-n2cccc23)cc1C | -25
CC1CCN(S(=O)(=O)c2ccc3c(c2)CCC(=O)N3CC(=O)Nc2cccc(Cl)c2)CC1 | -87*
